Data on ten molecules can be found in PMC12864922, “TDP-43 directly inhibits mRNA accumulation in neurites through modulation of mRNA stability”.

Whole data set: some 9,900 sequences, median “r (bound/input frequency ratio)” near 0.7, cut for the highest 2% near 6.5. The sample holds the highest values, similar sequences and a random draw of the others, so the mix is not that of the screen.

First the molecules themselves.
B1: ENSMUSG00000058297.31|Spock2 (ssRNA)
RNA: GGGAGUUCUACAGUCCGACGAUCGCUUCGAUAUCCGCAUGCUAACUUAGCAAAUGGAUCCGGAAGUCAGUGCGGAGGACCCUGGCUCCAGUGGGGGAGGACUGGGGAGUGUGGCUUGUGUGUAUGUGUGAUAUGAGAUGUGUGUGUAUGAUGUGAGAUGUGAGUGUGUGAUGUGAGAUGUGUGUAUGUGAGAUGUGUGUGUGUGUGUGUGUGUGUGUGAUGUGAGUCACCCAAAGGUCCCUAUGUUAUUGAUUUUCAAAUGCACACUUUCACACACAAGGAUACACUAACAGACCAAAAUCAACUCUUGCGGUCGCACUAGUGUGGAAUUCUCGGGUGUCAAGG
B2: ENSMUSG00000031028.17|Tub|206:210 (ssRNA)
RNA: GGGAGUUCUACAGUCCGACGAUCGCUUCGAUAUCCGCAUGCUACUCUGUCCAGCUUUGACAGCAAGCUGGCCUGCGAGUAGAGGCCCCCCACUGCCUUUAGGUGGCCCAGUCCGGAGUGGAGCUUGCCUGCCUGCCAAGACAGCCCUGCCUACCCUCUGUUCAUAGGCCCUCUAUGGGCUUUCUGGCCUUACCAACCAGAGACUGGCUGCUCUGCCUCUGCUGCUGAAGCAGGGGGGACAGCAAAUGGCAUACACAGGAGAAGAAUAUUUCUGUGCCCCAAGGUCAACACACAUGCCCAGUCCCUCUUGCGGUCGCACUAGUGUGGAAUUCUCGGGUGUCAAGG
B3: ENSMUSG00000031028.285|Tub (ssRNA)
RNA: GGGAGUUCUACAGUCCGACGAUCGCUUCGAUAUCCGCAUGCUAUGCAGGUAAGGAGGCUGGAUUGAUGUAAAUGGAAGUAGUACUUUAAGAAAGCUCUAGAUUUCCCAGGUUGGACACUCGACGAAAGGCACACCUGCUGCAGCAGGUUCUGACACACCUGAGCCAUACAUUGCCAUCAGAGAACCCUCAGCGAGGUAGCCUUUGUUUACAGUCUAGUUUCUAGAGGGCAGUAGGACUUCCAUGCUGGGGCUGGCCUAUCUCCUGAUGAAAGAUUACAGUGCCAUCUCCUUCCCAUAGUUCUGCUCUUGCGGUCGCACUAGUGUGGAAUUCUCGGGUGUCAAGG
B4: ENSMUSG00000061578.738|Ksr2 (ssRNA)
RNA: GGGAGUUCUACAGUCCGACGAUCGCUUCGAUAUCCGCAUGCUAUUGUCUAAGGCUGUGGGUUUUAAAUACCUGCUGCAGGCCUCCCAUCUCUGGCUCUUUGUUUCCACUCUGGCCCAAGUUUGAGUCUCCAUAUGGGCCCUUCCUGUCCUCAUGCCCUGCCUGUCUUCAUUCCACCCAUCCACCCUCCUAAGGAUUGGUCUUGUUCCGAGAGUGAUCCUGGUAACGCCAAGCCUCCCUCUGCCCCUGUGUUGGCUUCUGUGACGGACUACCACACACCAAGAGGUUUUUCACAGUGAAGAUGUCUCUUGCGGUCGCACUAGUGUGGAAUUCUCGGGUGUCAAGG
B5: ENSMUSG00000061578.1348|Ksr2 (ssRNA)
RNA: GGGAGUUCUACAGUCCGACGAUCGCUUCGAUAUCCGCAUGCUACUCUUCCUCCUGUCCCACAGCCCCCAGGUCAGAGCCAAGCGCAUCAUCUGCAGCACACAUGUCUGUCUCCACAGGCAAGCAACCUUGCCAAGGCAGGCCAGACAGGACAGCCCAGCUUCCCACUCCAGACAUGUUGUUCUUACAUCUCUGACCCAGUGAUCUUUCUAGGGGUCUGUCACAUGUCCCAACAGGUGGACAGCUCUCCAAGUCACCAACCUGAGGAAAAUAUCCCUCCUUGUAAAAAGGCUUUCUCUUUGUAACUCUUGCGGUCGCACUAGUGUGGAAUUCUCGGGUGUCAAGG
B6: ENSMUSG00000029028.239|Lrrc47 (ssRNA)
RNA: GGGAGUUCUACAGUCCGACGAUCGCUUCGAUAUCCGCAUGCUAGUGCGAGAGCCGUUAGCUGUCAGAACUAGUGAAGCUCCAGGCUCCUCGUGGCAGACCCUGGACAACGCUGGUAGCUGUUCUCCAUGAGACACGGCUGCUCACAGGUCCCUUUGAGUGGCUGUGGCAAGUACUCACCUACUAAGUGUUUAGGGUGGAGCUAUCCUGUGCUCACCCUGUCUCCCCCCAGUUCCUGCUGUUCCCUCCAGCCCAGCCCAGCCCAGGUGUGAGAUUCAUUGAGAUUUUUGAAACUGUUUUUACAGCUCUUGCGGUCGCACUAGUGUGGAAUUCUCGGGUGUCAAGG
B7: ENSMUSG00000029028.154|Lrrc47 (ssRNA)
RNA: GGGAGUUCUACAGUCCGACGAUCGCUUCGAUAUCCGCAUGCUAGCUUGUUUCCAGGCACCGUGCUGCCGCCAUGCUCCCAGGGCAGCAUCUGCCUUCCACGGCUGUGCUUGGAACUGUAGUGCUGGUCGUUGUUGGCACAUCUGCGCCUUGGCCAAGGAAGUUAUCUAUGUCCGUGUAGUCCUUUGUAGUCAGACAGAUGCUUCGUGGACUGUGCCUCACACAUGGCCCUGCAGGCUCCAUGUCAGCGUGUCCCACUAUUCAUGUCCCAUCUCUGUGCAUCCUGACUGCGCACAUCCCAUCUCCUCUUGCGGUCGCACUAGUGUGGAAUUCUCGGGUGUCAAGG
B8: ENSMUSG00000061578.113|Ksr2|98:102;184:189;252:256 (ssRNA)
RNA: GGGAGUUCUACAGUCCGACGAUCGCUUCGAUAUCCGCAUGCUACUCCCAUUUUGUAAGAACACUGUUCUAACUCACCUCAUGCCCACGCUACCCUGGGCAACUGGAGAACACCAUAGCGUUUCAGCUGAUGUGACAUUUGCACACACCUUUACCAGUUCACCAUCAUUCAUGGCUUCCCCCAAAGUCCCGAGUCCUGAGAACCGGGGCUGUGGCAAGAGAGUUCUGCACACAUCUCUCUGUGGGGCUAGCAAUGCCGGGGUUAAGUUCUCCCUCGGUGAUGGAGACGGUCCUGGCAUACCAUGCUCUUGCGGUCGCACUAGUGUGGAAUUCUCGGGUGUCAAGG
B9: ENSMUSG00000034801.54|Sos2 (ssRNA)
RNA: GGGAGUUCUACAGUCCGACGAUCGCUUCGAUAUCCGCAUGCUAUCAAUGACCUUGGCCAUAUGUAGUCAUUGACACUGGAAUAGUAUUUGUAAAGGUUUUUAAUUUAUUCAAAAAGACAUAGUAUUUUAGUACUUUUUACAGAAAUGCUACUGAUUAAAUAAGCUCUUAAGAAUUAGUAAACUUGUUGGAUGGCAGUGGCCCACAGCUGUAAUCCCAGCACCCUGGUUGCAGGGGCAGGUGGGCUUCAGGGUUUGAGAGCAGCCUGGUCUACAGAGCAAGUCCCAGGACAGCCAGGGCUACACCUCUUGCGGUCGCACUAGUGUGGAAUUCUCGGGUGUCAAGG
B10: ENSMUSG00000090935.235|Synj2bp (ssRNA)
RNA: GGGAGUUCUACAGUCCGACGAUCGCUUCGAUAUCCGCAUGCUAGGGGACUAGGGGAUCAUAUUCCCUCAUAUAUAAUCAAGACUCAUAUUGAAAAAUGAGUUCUGGAUUGUAAAGAGAACUUACUUUUUCCACUUGCCUGUAAGUCUUUGUCCACAAGUUAAAAACAUACACAGUGCUAAGGAAUGAUCAUAACUGAAACAUUUCAAGAACUAUUAGCAGAGCAUGUAUAUUGAGGAUGGGGAAGUUAGCUUUAAAAGAGAAUGCUCAGUCAGUGACAUUAGGAAAAUAAUGACUGAAGCAAUCUCUUGCGGUCGCACUAGUGUGGAAUUCUCGGGUGUCAAGG

Sequence of TDP-43 (Q13148 whole entry): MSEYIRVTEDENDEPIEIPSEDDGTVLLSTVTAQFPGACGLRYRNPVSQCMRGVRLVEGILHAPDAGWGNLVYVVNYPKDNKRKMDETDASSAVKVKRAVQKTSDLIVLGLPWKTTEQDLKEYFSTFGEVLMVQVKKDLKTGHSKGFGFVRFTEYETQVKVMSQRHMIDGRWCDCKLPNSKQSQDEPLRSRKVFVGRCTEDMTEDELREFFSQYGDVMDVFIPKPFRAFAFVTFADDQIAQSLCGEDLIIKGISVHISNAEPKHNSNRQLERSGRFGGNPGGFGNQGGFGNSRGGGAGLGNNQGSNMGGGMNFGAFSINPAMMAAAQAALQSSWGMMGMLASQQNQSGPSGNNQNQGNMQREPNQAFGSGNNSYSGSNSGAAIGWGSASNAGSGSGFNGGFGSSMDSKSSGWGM

For the assay, the target named is TDP-43 (Homo sapiens, UniProt Q13148 1-414). As to the kind of experiment: RNA Bind-n-Seq with designed 260-mer pool; 25 mM Tris-HCl, 150 mM KCl, 3 mM MgCl2, BSA (printed 500 mg/mL), 20 units/mL SUPERase IN; pH not stated; 500 nM RNA pool, 1 h, 4 C; TDP-43 5, 50, 500 nM; high values mean tight binding. The note with it: protein: recombinant; tags: SBP (GST cleaved off with PreScission; pGEX-GST-SBP). Summed up:
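Streptavidin beads captured recombinant SBP-tagged TDP-43 at 5, 50 or 500 nM, and the beads were incubated for 1 h at 4 °C with 500 nM of an in vitro-transcribed pool of 260-nt 3′ UTR oligos in 25 mM Tris-HCl, 150 mM KCl, 3 mM MgCl2, BSA and SUPERase IN. After washing, bound RNA was eluted with biotin, reverse transcribed, PCR-amplified and sequenced. Binding is reported as R, the mapped-read-normalized abundance of each oligo in the bound sample divided by its abundance in the input. Two independent protein batches served as duplicates.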
Take B1: the binding signal was 8.63 R (bound/input frequency ratio). Next, B2: 0.458 R (bound/input frequency ratio); B3: 0.881 R (bound/input frequency ratio); B4: 1.57 R (bound/input frequency ratio).

On to B5, for which the binding signal was 0.533 R (bound/input frequency ratio). With B6, the binding signal was 0.716 R (bound/input frequency ratio).

Consider B7, for which the binding signal is 1.62 R (bound/input frequency ratio). Next, B8: 0.484 R (bound/input frequency ratio).

As to B9, the binding signal was 0.356 R (bound/input frequency ratio). Consider B10, for which the binding signal is 0.157 R (bound/input frequency ratio).
